PubChem BioAssay (EPA / NIEHS)
“And” between values parts separate entries of the source, which are not always exact repeats. Identical values can stand only once. Where a structure was tested more than once in an assay, its records may differ in their call. The source made the active and inactive calls. How the source made its calls: active means hit-call score of the fitted dose curve at least 0.9, where 1 is the maximum; inconclusive means response in the unintended direction; inactive means score below 0.9.

The molecules below were run on rat CYP2B1, gene 24300 (assay: NVS_ADME_rCYP2B1: NovaScreen (NVS) CYP450-related Enzyme Activity (ADME) Assay for rat CYP2B1 (AID 2283117)).
Experimental: NVS_ADME_rCYP2B1 is a biochemical, single-readout assay that uses extracted gene-proteins in a cell-free assay. Measurements were taken 0.75 hour after chemical dosing in a 96-well plate.NVS_ADME_rCYP2B1 is one of one assay component(s) measured or calculated from the NVS_ADME_rCYP2B1 assay. It is designed to make measurements of enzyme activity, a form of enzyme reporter, as detected with fluorescence intensity signals by Fluorescence technology.Data from the assay component NVS_ADME_rCYP2B1 was analyzed into 1 assay endpoint. This assay endpoint, NVS_ADME_rCYP2B1, was analyzed in the positive analysis fitting direction relative to Acetonitrile as the negative control and baseline of activity. Using a type of enzyme reporter, loss-of-signal activity can be used to understand changes in the enzymatic activity as they relate to the gene Cyp2b1. Furthermore, this assay endpoint can be referred to as a primary readout, because this assay has produced multiple assay endpoints where this one serves a enzymatic activity function. To generalize the intended target to other relatable targets, this assay endpoint is annotated to the cyp intended target family, where the subfamily is xenobiotic metabolism.
Binding assays used specific radioligands (tritiated, iodinated) with non-radioactive competitive displacement ligands in agonist or antagonist protocols (as indicated) and various reference compounds and inhibitors to titrate specific binding to receptors and transporters. Most enzyme assays (CYPs, kinases, phosphatases, proteases, HDACs) used recombinant protein and specific substrates (fluorescence mostly, some colorimetric and radioactive) and inhibitors, followed by a biochemical separation of substrate and product. All assays for the biochemical HTS were initially run in duplicate at a single concentration (10 uM for CYP450 assays and 25 uM for all others). Assay-chemical combinations meeting a pre-defined threshold (e.g., 30% inhibition and other criteria defined below) were then run in singleton concentration-response format with maximum concentration of 20 uM for CYPs and 50 uM for all others. Each assay was run with positive and negative controls, and concurrent controls on every plate. The follow-up (secondary) screen tested active chemical-pairs in concentration series, as well as a few additional assays not tested in the primary screen, some selected negative inactives, and several cases re-run in the concentration series for confirmatory purposes.

| Compound | outcome | AC50 |
| --- | --- | --- |
| CCNc1nc(Cl)nc(NC(C)C)n1 | inactive |  |
| CCOP(=S)(OCC)SCn1c(=O)oc2cc(Cl)ccc21 |  | 0.708 µM (active) |
| CCCC1COC(Cn2cncn2)(c2ccc(Cl)cc2Cl)O1 (centres undefined) |  | 799 nM (active) and 409 nM (active) |
| CCCCOC(=O)c1ccccc1C(=O)OCCCC | inactive | 2.31 µM (active) |
| CC1COC(Cn2cncn2)(c2ccc(Oc3ccc(Cl)cc3)cc2Cl)O1 (centres undefined) |  | 0.552 µM (active) |
| CCON=C(CC)C1=C(O)CC(c2c(C)cc(C)cc2C)CC1=O (centres undefined) | inactive |  |
| COc1ccc(C(c2ccc(OC)cc2)C(Cl)(Cl)Cl)cc1 | inactive |  |
| CCCN(CCC)c1c([N+](=O)[O-])cc(S(N)(=O)=O)cc1[N+](=O)[O-] |  | 7.63 µM (active) |
| CN(C)C(=S)SSC(=S)N(C)C |  | 2.11 µM (active) |
| N#CC(CCc1ccc(Cl)cc1)(Cn1cncn1)c1ccccc1 (centres undefined) |  | 0.0692 µM (active) |
| O=C(Nc1ccccc1)Nc1ccnc(Cl)c1 |  | 6.41 µM (active) |
| OC(c1ccc(Cl)cc1)(c1cncnc1)c1ccccc1Cl (centres undefined) |  | 1.17 µM (active) |
| CCOC(=O)CC(SP(=S)(OC)OC)C(=O)OCC (centres undefined) |  | 3.83 µM (active) |
